From ChEMBL document CHEMBL1961873, “Compounds: GSK PKIS; Assays: Nanosyn kinase panel” (2012)

target: Tyrosine-protein kinase HCK (Homo sapiens) (UniProt P08631); conditions: at 0.1 µM
Sequence (P08631 2-526 limits assumed): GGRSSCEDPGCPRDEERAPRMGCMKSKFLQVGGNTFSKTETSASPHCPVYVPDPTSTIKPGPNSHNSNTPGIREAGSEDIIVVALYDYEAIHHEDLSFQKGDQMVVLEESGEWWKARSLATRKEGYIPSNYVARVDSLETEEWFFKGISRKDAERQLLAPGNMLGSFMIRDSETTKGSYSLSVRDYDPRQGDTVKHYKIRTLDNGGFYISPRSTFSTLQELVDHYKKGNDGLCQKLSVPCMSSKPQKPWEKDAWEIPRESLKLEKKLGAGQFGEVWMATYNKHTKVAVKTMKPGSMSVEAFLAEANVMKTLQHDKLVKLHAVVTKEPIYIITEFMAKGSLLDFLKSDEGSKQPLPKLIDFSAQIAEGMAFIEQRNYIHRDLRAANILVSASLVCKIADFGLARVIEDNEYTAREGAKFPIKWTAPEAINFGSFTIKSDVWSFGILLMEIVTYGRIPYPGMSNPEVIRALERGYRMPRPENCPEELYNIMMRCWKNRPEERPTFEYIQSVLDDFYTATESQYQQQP

| Structure (SMILES) | inhibition [%] |
| --- | --- |
| ON=C1CCc2cc(-c3nc(C4CCNCC4)[nH]c3-c3ccncc3)ccc21 | 0.2 |
| CS(=O)(=O)Nc1cccc(-c2ccc3c(NC(=O)C4CC4)n[nH]c3c2)c1 | 3.53 |
| NS(=O)(=O)c1ccc(-c2cc3ccncc3cc2OCc2ccccc2)cc1 | 4.9 |
| [O-][S+]1CCN(Cc2ccc(-c3ccc4ncnc(Nc5ccc(OCc6ccccc6)c(Cl)c5)c4c3)o2)CC1 | 2.6 |
| N#Cc1c(NC(=O)c2ccccc2F)sc2c1CCCC2 | -1.54 |
| COc1cc2ncn(-c3cc(OCc4ccccc4S(C)(=O)=O)c(C#N)s3)c2cc1OC | 16.2 |
| NC(=O)c1cccc(Nc2nccc(Nc3cccc(F)c3)n2)c1 | 3.16 |
| CN(C)C(=O)O[C@H]1CN[C@H](C#Cc2cc3ncnc(Nc4ccc(OCc5cccc(F)c5)c(Cl)c4)c3s2)C1 | 4.49 |
| Cc1ccc(NC(=O)CC2CC2)cc1-c1ccc(C(=O)NCC2CC2)cc1 | 9 |
| CN(C)c1cc2c(Nc3ccc4c(cnn4Cc4ccccc4)c3)ncnc2cn1 | 7.12 |
| CN(c1ccc(NC(=O)Nc2ccc(OC(F)(F)F)cc2)cc1)c1ccnc(Nc2cccc(S(N)(=O)=O)c2)n1 | 25.2 |
| CCS(=O)(=O)c1ccc(OC)c(Nc2ncc(-c3cccc(OC)c3)o2)c1 | 21.1 |
| COc1cc(Nc2nccc(-c3cnn4ncccc34)n2)cc(OC)c1 | 5.71 |
| O=C1Nc2ccc(-c3cccnc3)cc2C1=Cc1cc(Br)c(O)c(Br)c1 | 3.63 |
| CN(C)C(=O)O[C@@H]1CN[C@@H](C#Cc2cc3ncnc(Nc4ccc(OCc5cccc(F)c5)c(Cl)c4)c3s2)C1 | 1.53 |
| Cc1nc(-c2ccccc2)n2nc(NCCCN3CCOCC3)ncc12 | 3.98 |
| COc1cc(/C=N/Nc2ncnc3c2cnn3C(C)C)ccc1O | 7.16 |

| Structure (SMILES) | inhibition [%] |
| --- | --- |
| COc1cccc(-n2nc(C)c3c(N/N=C(\C)c4ccncc4)ncnc32)c1 | 1.01 |
| Cc1ccc2c(-c3ccnc(Nc4ccc5c(c4)OCCO5)n3)c(-c3ccc(C(F)(F)F)cc3)nn2n1 | 1.01 |
| COc1cc2ncnc(Nc3ccc4c(cnn4Cc4ccccc4)c3)c2cc1OC | 11.4 |
| Cc1ccc2c(-c3ccnc(Nc4cccc(C(F)(F)F)c4)n3)c(-c3ccccc3)nn2n1 | 11.3 |
| Cc1cc(O)cc(C)c1/C=C/c1cncc(C(=O)N(C)C)c1 | 4.54 |
| Nc1ccc(C#Cc2cncnc2Nc2ccc(OCc3cccc(F)c3)c(Cl)c2)cc1 | 4.6 |
| Nc1nccc(-c2c(-c3ccc(F)cc3)ncn2CCCN2CCOCC2)n1 | 5.16 |
| N#Cc1cccc(Nc2nccc(-c3cnn4ncccc34)n2)c1 | 7.16 |
| NC(=O)c1sc(-n2cnc3ccccc32)cc1OCc1ccccc1Br | 4.21 |
| CCS(=O)(=O)c1ccc(OC)c(Nc2nccc(N(C)c3ccc4c(C)n[nH]c4c3)n2)c1 | 39.5 |
| O=C(Nc1ccc(Oc2ccc3[nH]c(NC(=O)c4ccco4)nc3c2)cc1)Nc1cc(C(F)(F)F)ccc1F | 7.54 |
| COC(=O)c1ccc2c(c1)C(=Cc1cc(Br)c(O)c(Br)c1)C(=O)N2 | 5.59 |
| CCOc1nccc2c1nc(-c1nonc1N)n2CC | 4.58 |
| COC(=O)Nc1nc2cc(Oc3ccc(NC(=O)Nc4cccc(Br)c4)cc3)ccc2[nH]1 | 6.2 |
| CCn1c(-c2nonc2N)nc2c(C#CC(C)(C)O)nc(OCCNC)cc21 | 5.42 |
| NS(=O)(=O)c1cccc(-c2cc3ccncc3cc2OCc2ccccc2)c1 | 7.87 |
| NS(=O)(=O)c1ccc(N/N=C2\C(=O)Nc3ccc(Cl)cc32)cc1 | 5 |

target: Tyrosine-protein kinase HCK (Homo sapiens) (UniProt P08631); conditions: at 1 µM

| Structure (SMILES) | inhibition [%] |
| --- | --- |
| ON=C1CCc2cc(-c3nc(C4CCNCC4)[nH]c3-c3ccncc3)ccc21 | 4.24 |
| CS(=O)(=O)Nc1cccc(-c2ccc3c(NC(=O)C4CC4)n[nH]c3c2)c1 | 3.03 |
| NS(=O)(=O)c1ccc(-c2cc3ccncc3cc2OCc2ccccc2)cc1 | 6.46 |
| [O-][S+]1CCN(Cc2ccc(-c3ccc4ncnc(Nc5ccc(OCc6ccccc6)c(Cl)c5)c4c3)o2)CC1 | 3.96 |
| N#Cc1c(NC(=O)c2ccccc2F)sc2c1CCCC2 | 0.95 |
| COc1cc2ncn(-c3cc(OCc4ccccc4S(C)(=O)=O)c(C#N)s3)c2cc1OC | 61.8 |
| NC(=O)c1cccc(Nc2nccc(Nc3cccc(F)c3)n2)c1 | 30.8 |
| CN(C)C(=O)O[C@H]1CN[C@H](C#Cc2cc3ncnc(Nc4ccc(OCc5cccc(F)c5)c(Cl)c4)c3s2)C1 | 10.5 |
| Cc1ccc(NC(=O)CC2CC2)cc1-c1ccc(C(=O)NCC2CC2)cc1 | 10.3 |
| CN(C)c1cc2c(Nc3ccc4c(cnn4Cc4ccccc4)c3)ncnc2cn1 | 19.9 |
| CN(c1ccc(NC(=O)Nc2ccc(OC(F)(F)F)cc2)cc1)c1ccnc(Nc2cccc(S(N)(=O)=O)c2)n1 | 77.3 |
| CCS(=O)(=O)c1ccc(OC)c(Nc2ncc(-c3cccc(OC)c3)o2)c1 | 67.2 |
| COc1cc(Nc2nccc(-c3cnn4ncccc34)n2)cc(OC)c1 | 32.8 |
| O=C1Nc2ccc(-c3cccnc3)cc2C1=Cc1cc(Br)c(O)c(Br)c1 | 11.1 |
| CN(C)C(=O)O[C@@H]1CN[C@@H](C#Cc2cc3ncnc(Nc4ccc(OCc5cccc(F)c5)c(Cl)c4)c3s2)C1 | 4.13 |
| Cc1nc(-c2ccccc2)n2nc(NCCCN3CCOCC3)ncc12 | 4.67 |
| COc1cc(/C=N/Nc2ncnc3c2cnn3C(C)C)ccc1O | 32.6 |

| Structure (SMILES) | inhibition [%] |
| --- | --- |
| COc1cccc(-n2nc(C)c3c(N/N=C(\C)c4ccncc4)ncnc32)c1 | 3.38 |
| Cc1ccc2c(-c3ccnc(Nc4ccc5c(c4)OCCO5)n3)c(-c3ccc(C(F)(F)F)cc3)nn2n1 | 2.01 |
| COc1cc2ncnc(Nc3ccc4c(cnn4Cc4ccccc4)c3)c2cc1OC | 48.5 |
| Cc1ccc2c(-c3ccnc(Nc4cccc(C(F)(F)F)c4)n3)c(-c3ccccc3)nn2n1 | 45.1 |
| Cc1cc(O)cc(C)c1/C=C/c1cncc(C(=O)N(C)C)c1 | 10.8 |
| Nc1ccc(C#Cc2cncnc2Nc2ccc(OCc3cccc(F)c3)c(Cl)c2)cc1 | 5.04 |
| Nc1nccc(-c2c(-c3ccc(F)cc3)ncn2CCCN2CCOCC2)n1 | 6.92 |
| N#Cc1cccc(Nc2nccc(-c3cnn4ncccc34)n2)c1 | 35.9 |
| NC(=O)c1sc(-n2cnc3ccccc32)cc1OCc1ccccc1Br | 7.03 |
| CCS(=O)(=O)c1ccc(OC)c(Nc2nccc(N(C)c3ccc4c(C)n[nH]c4c3)n2)c1 | 72.1 |
| O=C(Nc1ccc(Oc2ccc3[nH]c(NC(=O)c4ccco4)nc3c2)cc1)Nc1cc(C(F)(F)F)ccc1F | 47.3 |
| COC(=O)c1ccc2c(c1)C(=Cc1cc(Br)c(O)c(Br)c1)C(=O)N2 | 18.3 |
| CCOc1nccc2c1nc(-c1nonc1N)n2CC | 11.4 |
| COC(=O)Nc1nc2cc(Oc3ccc(NC(=O)Nc4cccc(Br)c4)cc3)ccc2[nH]1 | 6.79 |
| CCn1c(-c2nonc2N)nc2c(C#CC(C)(C)O)nc(OCCNC)cc21 | 8.69 |
| NS(=O)(=O)c1cccc(-c2cc3ccncc3cc2OCc2ccccc2)c1 | 11.1 |
| NS(=O)(=O)c1ccc(N/N=C2\C(=O)Nc3ccc(Cl)cc32)cc1 | 11.4 |
